This note sets out measurements from PubChem BioAssay (NCATS).

The structures appear in SMILES notation.

The nature of this assay: High-throughput drug toxicity screening in the BPDCN cell line Gen2.2 (AID 1224824). The settings on record: Gen2.2 BPDCN cells; at 45.8 µM (top of the series). The source says: Blastic plasmacytoid dendritic cell neoplasm (BPDCN) is a rare, aggressive and largely incurable hematologic malignancy originating from plasmacytoid dendritic cells (pDCs). Although an initial response to chemotherapy is common, BPDCN prognosis is extremely poor and most patients relapse with drug-resistant disease leading to a median overall survival of ~1 year after diagnosis. To explore novel potential therapeutic strategies in BPDCN, we performed a high-throughput drug toxicity screening in BPDCN cell liens, using of a library of 1,912 small molecules, enriched for compounds that are either approved or in early stages of development for cancer therapy.
A total of 500 exponentially growing Gen2.2 cells were seeded per well in 5 uL of media (RPMI + Glutamine, without phenol red plus10% FBS and 1X Pen/Strep) into 1536-well solid white high base tissue culture treated Greiner One Bio Plates (789173-F), using a multidrop combi dispenser and a small sterile cassette. Compounds and controls totaling 23nL per well (negative control DMSO and positive control 9.2 uM Bortezomib-final) were immediately added to the plates using a 1536 head pin tool from Kalypsys. The plates were then covered with stainless steel gasket lids from Kalypsys and incubated for 48 hours at 37C under 95% relative humidity with 5% CO2. After 48 hours, the plates were removed and allowed to reach room temperature before 3 uL of Cell Titer Glo reagent (Promega) were added using an Aurora Flying Reagent Dispenser Bioraptor. The plates were then spun at 1000 rpms to remove bubbles and incubated for 15 minutes at room temperature before reading on a ViewLux using a luminescent filter with a 10 second exposure. The relative luciferase units were used to calculated percent activity using DMSO as 100% and Bortezomib as 0%.
Turning to `C[C@@H]1[C@@H](CC(C[C@H]2O[C@@H]3O[C@]4(C)CC[C@@H]5[C@H](C)CC[C@@H]([C@H]2C)[C@@]35OO4)C[S+](=O)([O-])c2ccc(COC(=O)N(C)C)cc2)O[C@@H]2O[C@]3(C)CC[C@H]4[C@H](C)CC[C@@H]1[C@@]24OO3` (stereo partly drawn), the cell viability, % of control (lower = more cytotoxic) was determined as 15.5%. For `CN(C)[C@@H]1C(=O)C(C(N)=O)=C(O)[C@@]2(O)C(=O)C3=C(O)c4c(O)cccc4[C@@](C)(O)[C@H]3C[C@@H]12` the value was 333%. With `CN1CCN(C(=O)O[C@H]2c3nccnc3C(=O)N2c2ccc(Cl)cn2)CC1` the figure was 126%; with `CC(O)(CS(=O)(=O)c1ccc(F)cc1)C(=O)Nc1ccc(C#N)c(C(F)(F)F)c1` (stereo not drawn), 9.43%; with `NCC1(CC(=O)O)CCCCC1`, 114%. As for `O=c1[nH]c2ccccc2n1CCCN1CCC(n2c(=O)[nH]c3cc(Cl)ccc32)CC1`, the cell viability, % of control (lower = more cytotoxic) is 278%. With `C=C(C)[C@H]1Cc2c(ccc3c2O[C@@H]2COc4cc(OC)c(OC)cc4[C@@H]2C3=O)O1` the figure was 45.8%; with `Fc1ccc(C(OCCN2CCN(CCCc3ccccc3)CC2)c2ccc(F)cc2)cc1`, 57.3%. For `O=C(O)C(=O)c1cn(Cc2ccccc2)c2ccc(-c3ccc(OC(F)(F)F)cc3)cc12` the value was 171%; for `O=P1(NCCCl)OCCCN1CCCl` (stereo not drawn), 49.3%; for `COC1(CS(=O)c2ccccc2)CCN(CCc2c[nH]c3ccc(F)cc23)CC1` (stereo not drawn), 66.1%. As for `CNCC(O)c1ccc(O)cc1` (stereo not drawn), the cell viability, % of control (lower = more cytotoxic) was 145%. For `CNC(=O)N1N=C(c2ccc(N)cc2)c2cc3c(cc2CC1C)OCO3` (stereo not drawn) the value was 24.2%; for `O=C1CC[C@@]2(O)[C@H]3Cc4ccc(O)c5c4[C@@]2(CCN3CC2CC2)[C@H]1O5`, 200%; for `Cc1cc(SCc2sc(-c3ccc(C(F)(F)F)c(F)c3)nc2C)ccc1OCC(=O)O`, 144%. With `COc1ccc2c(c1OC)CN1CCc3cc4c(cc3C1C2)OCO4` (stereo not drawn) the figure was 173%; with `N[C@@H](Cc1ccc(N(CCCl)CCCl)cc1)C(=O)O`, 5.36%; with `COC[C@@H](NC(C)=O)C(=O)NCc1ccccc1`, 142%.

Take `CCCC(C)(COC(N)=O)COC(=O)NC(C)C` (stereo not drawn): the cell viability, % of control (lower = more cytotoxic) was 386%. In the case of `Cc1cccc(C)c1NC(=O)CN1CCCC1=O`, the cell viability, % of control (lower = more cytotoxic) was 116%.

As for `C[C@@H]1[C@@H](C(=O)C[C@H]2O[C@@H]3O[C@]4(C)CC[C@@H]5[C@H](C)CC[C@@H]([C@H]2C)[C@@]35OO4)O[C@@H]2O[C@]3(C)CC[C@H]4[C@H](C)CC[C@@H]1[C@@]24OO3`, the cell viability, % of control (lower = more cytotoxic) came out at 9%.

With `Cn1c(CCCC(=O)O)nc2cc(N(CCCl)CCCl)ccc21`, the cell viability, % of control (lower = more cytotoxic) was determined as 53.7%. With `CN(C)CCc1ccc(O)cc1` the figure was 191%; with `CNC(=O)c1ccc(N2C(=S)N(c3ccc(C#N)c(C(F)(F)F)c3)C(=O)C23CCC3)cc1F`, 16.5%. With `C#CCN(C)[C@H](C)Cc1ccccc1` the figure was 160%; with `COc1ccc(C(=O)c2c(C)n(CCN3CCOCC3)c3ccccc23)cc1`, 100%. For the molecule `COc1ccc(C(CN(C)C)C2(O)CCCCC2)cc1` (stereo not drawn), the cell viability, % of control (lower = more cytotoxic) is 171%. For `CN(C)CCN(C)CCc1ccc(Cl)c(Cl)c1` the value was 137%; for `CC1=C2C[C@@H]3[C@@H](CC=C4C[C@@H](O)CC[C@@]43C)[C@@H]2CC[C@]12O[C@H]1C[C@H](C)CN[C@H]1[C@H]2C`, 107%. `Cc1sc2c(c1C)C(c1ccc(Cl)cc1)=N[C@@H](CC(=O)OC(C)(C)C)c1nnc(C)n1-2`: the cell viability, % of control (lower = more cytotoxic) came out at 1.32%. Regarding `C[C@@H]1O[C@@H](O[C@H]2C[C@@H](O)[C@]3(CO)[C@H]4[C@H](O)C[C@]5(C)[C@@H](C6=CC(=O)OC6)CC[C@]5(O)[C@@H]4CC[C@]3(O)C2)[C@H](O)[C@H](O)[C@H]1O`, the cell viability, % of control (lower = more cytotoxic) is 26%.

With `Cn1cc(C2=C(c3cn(C4CCN(Cc5ccccn5)CC4)c4ccccc34)C(=O)NC2=O)c2ccccc21`, the cell viability, % of control (lower = more cytotoxic) is 265%.

Regarding `CC(C)CC(N(C)C)C1(c2ccc(Cl)cc2)CCC1` (stereo not drawn), the cell viability, % of control (lower = more cytotoxic) is 134%.
